The values below come from PubChem BioAssay (NCATS).

The nature of assay [1]: MultiTox-Fluor Cytotoxicity Assay - LYMP1-002 - Dead Cells (AID 960; active = well fitted curve in the direction sought with a large enough effect; an effect the other way counts as inactive or inconclusive; also: potency is read from the fitted curve at half-maximal effect; nearly all actives have a fitted effect of over 60% in size). A digest of the protocol: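 Human lymphoblastoid cells (LYMP1-002), 2500/well in complete medium, were exposed to compounds for 16 hr at 37 C. Dead-cell protease activity was read as bis-AAF-R110 fluorescence (Ex/Em 485/520), normalized to DMSO and 15 uM tetraoctylammonium bromide; AC50 from Hill fits.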

Assay [2] addresses Bile acid receptor (Homo sapiens) (UniProt Q96RI1). Put plainly: qHTS assay for small molecule agonists of farnesoid X receptor signaling (AID 588527).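 Also: 0% = vehicle basal and 100% = reference agonist.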 The note with it: HEK293T FXR-UAS-bla, beta-lactamase ratio, 16 h; stronger effect = higher value. The method in brief: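 Agonist-mode beta-lactamase reporter in GeneBLAzer FXR-UAS-bla HEK293T cells, titration up to 92 uM, 16 h exposure at 37 C, CCF4 fluorescence. Response scaled to DMSO (0%) and 100 uM chenodeoxycholic acid (100%), then Hill-fitted for EC50 and efficacy.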
A general note: Quantitative high-throughput screening tests each substance at several concentrations.

Assay [3] can be described thus: Primary qHTS for inhibitors of SARS-S pseudo-typed particle cell entry (AID 1479145). Also: nearly all actives have a fitted effect of over 45% in size. Also: potency is read from the fitted curve at half-maximal effect. As to activity change, negative = inhibition: % is scaled to controls: 0 for no effect and ±100 for the full control effect. Conditions: outcome: dose series up to 57.1 µM unless noted.
A short description of assay [4]: Primary qHTS for inhibitors of MERS-S pseudo-typed particle cell entry (AID 1479149). Also: nearly all actives have a fitted effect of over 60% in size. Also: potency is read from the fitted curve at half-maximal effect. As to activity change, negative = inhibition: % is scaled to controls: 0 for no effect and ±100 for the full control effect. The note with it: outcome: dose series up to 57.1 µM unless noted.
A short description of assay [5]: Primary qHTS to identify inhibitors of SARS-CoV-2 cell entry (AID 1645846). Also: nearly all actives have a fitted effect of over 45% in size. Also: potency is read from the fitted curve at half-maximal effect. Conditions: SARS-CoV-2 pseudovirus cell entry assay, luminescence. The method in brief: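 Using luciferase-reporting pseudoviruses carrying Wuhan-Hu-1 spike, the screen tracks entry into stably ACE2-expressing cells over 48 hr. Activity is expressed relative to spike particles versus particles lacking any fusion protein.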

A short description of assay [6]: Primary qHTS for Huh7 cytotoxicity: counterscreen for inhibitors of MERS-S pseudotyped particle cell entry (AID 1479147). Also: potency is read from the fitted curve at half-maximal effect. The note with it: outcome: dose series up to 57.1 µM unless noted.
Assay [7] in a line: Primary qHTS for Vero E6 cytotoxicity: counterscreen for inhibitors of SARS-S pseudo-typed particle cell entry (AID 1479150). Conditions: outcome: dose series up to 57.1 µM unless noted.
Assay [8] is described as follows: Confirmatory qHTS to identify inhibitors of SARS-CoV-2 cell entry (AID 1645844). Also: nearly all actives have a fitted effect of over 45% in size. Also: potency is read from the fitted curve at half-maximal effect. A digest of the protocol: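 HEK293-ACE2 cells were pretreated 1 h with compound, then infected with MLV-based pseudoparticles bearing C-terminally truncated Wuhan-Hu-1 spike for 48 h at 37C; luciferase luminescence normalized to spike PP and bald PP wells.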
The nature of assay [9]: VSVG counterscreen qHTS to identify inhibitors of SARS-CoV-2 cell entry (AID 1645847). Also: nearly all actives have a fitted effect of over 65% in size. Also: potency is read from the fitted curve at half-maximal effect. As to activity change, negative = inhibition: % is scaled to controls: 0 for no effect and ±100 for the full control effect. The method in brief:
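Entry of VSV-G pseudotyped particles into human ACE2-expressing HEK293 cells was measured by luciferase luminescence 48 h after infection, with compound added 1 h beforehand.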
In general terms: A counterscreen serves to expose hits that act by an unwanted route or on another target.

The nature of assay [10]: Cytotoxicity counterscreen for inhibitors of SARS-CoV-2 cell entry (AID 1645845). Also: nearly all actives have a fitted effect of over 50% in size. Also: potency is read from the fitted curve at half-maximal effect. Conditions: outcome: dose series up to 57.1 µM unless noted. A digest of the protocol:
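HEK293-ACE2 cells (Expi293F stably expressing human ACE2) seeded overnight, then compound for 1 h plus 48 h at 37C. Viability as ATP content by luminescence; normalized to wells with cells and media-only wells.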

A short description of assay [11]: qHTS Assay for Identifying Gametocytocidal Compounds (AID 743244; active = well fitted curve in the direction sought with a large enough effect; an effect the other way counts as inactive or inconclusive; also: potency is read from the fitted curve at half-maximal effect). Conditions: P. falciparum 3D7 stage III-V gametocytes, alamarBlue, 72 h. The method in brief: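 A resazurin-based viability read-out was applied to mature P. falciparum gametocytes: 72 h compound treatment, then 24 h dye incubation, with falling fluorescence signalling gametocytocidal effect.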
Where [12] appears, read: activity change, negative = inhibition: at 57.1 µM (top of the series) unless noted, outcome: at 57.1 µM (top of the series) unless noted.

Values joined by “and” are separate entries in the source; they are usually repeats but may differ in a detail not shown here. Equal entries are not always repeated. Inconclusive results are not listed. Active and inactive are the calls of the source. Unless noted, calls follow the shape of the full dose curve.

Chain of Bile acid receptor (Homo sapiens) (Q96RI1 whole entry, looked up): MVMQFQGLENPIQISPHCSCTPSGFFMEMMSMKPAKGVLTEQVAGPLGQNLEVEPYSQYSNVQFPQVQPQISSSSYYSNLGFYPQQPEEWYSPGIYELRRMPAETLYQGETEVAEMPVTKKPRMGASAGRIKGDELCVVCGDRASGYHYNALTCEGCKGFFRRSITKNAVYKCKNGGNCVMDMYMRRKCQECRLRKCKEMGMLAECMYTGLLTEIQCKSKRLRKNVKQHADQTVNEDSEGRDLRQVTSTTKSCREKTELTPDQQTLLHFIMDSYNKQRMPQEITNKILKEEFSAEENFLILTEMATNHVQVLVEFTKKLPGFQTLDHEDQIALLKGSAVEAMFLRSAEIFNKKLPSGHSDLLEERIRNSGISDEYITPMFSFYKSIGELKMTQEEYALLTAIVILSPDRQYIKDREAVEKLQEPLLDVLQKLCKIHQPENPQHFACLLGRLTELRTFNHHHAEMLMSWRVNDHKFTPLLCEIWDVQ

On to `C[C@H]1O[C@@H](O[C@H]2[C@@H](O)C[C@H](O[C@H]3[C@@H](O)C[C@H](O[C@H]4CC[C@@]5(C)[C@H](CC[C@@H]6[C@@H]5C[C@@H](O)[C@]5(C)[C@@H](C7=CC(=O)OC7)CC[C@]65O)C4)O[C@@H]3C)O[C@@H]2C)C[C@H](O)[C@@H]1O`, for which the Potency in assay [1] was 1000 nM (active). The activation in [2] is -4.19% (inactive). Also, the Potency result in assay [3] and in assay [4] was “inactive” in each case. The activity change, negative = inhibition in assay [5] (setting [12]) was -96.3% and -94.1%.
Take `C[C@@H](c1nc(-c2ccc(C#N)cc2)cs1)[C@](O)(Cn1cncn1)c1cc(F)ccc1F`: in assay [6], the Potency result is “inactive”. The Potency in assay [4] is 10000 nM (active).
Turning to `Cc1c(N)nc(C(CC(N)=O)NCC(N)C(N)=O)nc1C(=O)NC(C(=O)NC(C)C(O)C(C)C(=O)NC(C(=O)NCCc1nc(-c2nc(C(=O)NCCCN[C@@H](C)c3ccccc3)cs2)cs1)C(C)O)C(O[C@@H]1O[C@@H](CO)[C@@H](O)[C@H](O)[C@@H]1O[C@H]1O[C@H](CO)[C@@H](O)[C@H](OC(N)=O)[C@@H]1O)c1cnc[nH]1` (stereo partly specified), the Potency entry in assay [6], in assay [4] and in assay [7] was “inactive” each time. In addition, the Potency in [8] is 21.5 nM (active); in [9], 27.1 nM (active). The activity change, negative = inhibition in assay [5] (setting [12]) was -97.1%.
As for `CN(C)C(=O)c1cc2cnc(Nc3ccc(N4CCNCC4)cn3)nc2n1C1CCCC1`, the Potency entry in assay [6], in assay [4], in [7], in [8], in assay [10] and in assay [9] was “inactive” in each case. In addition, the activity change, negative = inhibition in assay [5] (at 27.1 µM (top of the series)) is -19.2%; in assay [5] (at 57.1 µM (top of the series)), -45.9%.
Regarding `CC(C)C[C@H](NC(=O)CNC(=O)c1cc(Cl)ccc1Cl)B1OC(=O)C(CC(=O)O)(CC(=O)O)O1`, the Potency entry in [3] was “inactive”. Moreover, the figures for the Potency in assay [4] and in [10] were 1260 nM (active) and 794 nM (active), respectively. For the same compound, the activity change, negative = inhibition in assay [5] (setting [12]) is -97.4%.
Turning to `CCCOc1ccc2nc(NC(=O)OC)sc2c1`, the Potency entry in [6] and in assay [4] was “inactive” in each case.
As for `CN1c2c(nc(N)[nH]c2=O)NC[C@@H]1CNc1ccc(C(=O)N[C@@H](CCC(=O)O)C(=O)O)cc1`, the outcome in [6], in assay [4] and in assay [7] was “inactive [at 5.34 µM]” throughout.
In the case of `CO[C@H]1C[C@@H]2CC[C@@H](C)[C@@](O)(O2)C(=O)C(=O)N2CCCC[C@H]2C(=O)O[C@H]([C@@H](C)C[C@@H]2CC[C@@H](O)[C@H](OC)C2)CC(=O)[C@H](C)/C=C(\C)[C@@H](O)[C@@H](OC)C(=O)[C@H](C)C[C@H](C)/C=C/C=C/C=C/1C`, the Potency entry in assay [3] and in assay [7] was “inactive” each time. Also, the Potency in assay [5] (setting [12]) is 20000 nM (active).
As for `O=C(NC1CCN(CCCCC2(C(=O)NCC(F)(F)F)c3ccccc3-c3ccccc32)CC1)c1ccccc1-c1ccc(C(F)(F)F)cc1`, the Potency in assay [6] was 31600 nM (active).
Take `CCc1cc2c(cc1CC)CC(NC[C@H](O)c1ccc(O)c3[nH]c(=O)ccc13)C2`: the Potency result in assay [3] and in assay [7] was “inactive” throughout.
Turning to `CO[C@H](C(=O)[C@@H](O)[C@@H](C)O)C1Cc2cc3cc(O[C@H]4C[C@@H](O[C@H]5C[C@@H](O)[C@H](O)[C@@H](C)O5)[C@@H](O)[C@@H](C)O4)c(C)c(O)c3c(O)c2C(=O)[C@H]1O[C@H]1C[C@@H](O[C@H]2C[C@@H](O[C@H]3C[C@](C)(O)[C@H](O)[C@@H](C)O3)[C@H](O)[C@@H](C)O2)[C@H](O)[C@@H](C)O1` (stereo partly specified), the Potency was 833 nM (active) in assay [11], 3550 nM (active) in assay [3], 171 nM (active) in [8] and 152 nM (active) in assay [9]. Further, in [10], the Potency result is “inactive”.
